Results published in PubChem BioAssay (NCATS).
Results filed as inconclusive are left out. Where a call stands in place of a potency, no number is given. Activity calls are given as the source filed them. Calls come from the whole dose curve; as a rule, active = well fitted cell-killing curve with a large enough effect; inconclusive = small, poorly fitted or top-dose-only effect, or effect the other way; inactive = no such curve, though single readings can be large or run the other way.

Test: Quantitative High-Throughput drug screen in 47 multiple myeloma cell lines against the NCATS MIPE library collection: KMS27_JCRB cell viability assay (AID 1918970); note: nearly all actives have a fitted effect of over 30% in size
Settings: KMS27 myeloma cells, CellTiter-Glo ATP viability, 48 h; series mostly up to 45.8 µM
Procedure, shortened: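 KMS27_JCRB myeloma cells, 500 per well, exposed 48 h at 37 C, 5% CO2 to MIPE 4.0 compounds. Viability from ATP by CellTiter-Glo luminescence, normalized to DMSO (100%) and medium-only (0%) wells.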
Potency is the fitted concentration of half-maximal effect.

Structure (SMILES)	Potency
CN(C)CCOC(c1ccccc1)c1ccccc1	inactive
NCCc1cnc[nH]1	inactive
CN(C)CCC=C1c2ccccc2C=Cc2ccccc21	inactive
O=C(C1CCCCC1)N1CC(=O)N2CCc3ccccc3C2C1 (stereo not drawn)	inactive
N[C@@H](Cc1c[nH]c2ccc(O)cc12)C(=O)O	inactive
CN1CCN(C2=Nc3cc(Cl)ccc3Nc3ccccc32)CC1	inactive
CS(=O)(=O)Nc1ccc([N+](=O)[O-])cc1Oc1ccccc1	inactive
C[C@H]1c2cccc(O)c2C(O)=C2C(=O)[C@]3(O)C(O)=C(C(N)=O)C(=O)[C@@H](N(C)C)[C@@H]3[C@@H](O)[C@@H]21	inactive
CN(C)C(=N)N=C(N)N	inactive
Nc1nnc(-c2cccc(Cl)c2Cl)c(N)n1	inactive
C[C@](N)(Cc1ccc(O)c(O)c1)C(=O)O	inactive
CC(CCc1ccc(O)cc1)NCCc1ccc(O)c(O)c1 (stereo not drawn)	18.7 µM (active)
OCCN(CCO)c1nc(N2CCCCC2)c2nc(N(CCO)CCO)nc(N3CCCCC3)c2n1	20.9 µM (active)
CN(Cc1cnc2nc(N)nc(N)c2n1)c1ccc(C(=O)N[C@@H](CCC(=O)O)C(=O)O)cc1	0.0296 µM (active)
O=C1N(c2ccccc2)c2ccccc2C1(Cc1ccncc1)Cc1ccncc1	inactive

Test: Quantitative High-Throughput drug screen in 47 multiple myeloma cell lines against the NCATS MIPE library collection: KMS12BM_JCRB cell viability assay (AID 1918971); note: nearly all actives have a fitted effect of over 35% in size
Settings: KMS12BM myeloma viability, CellTiter-Glo ATP, 48 h; series mostly up to 45.8 µM
Procedure, shortened: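 qHTS of the MIPE 4.0 collection: 500 myeloma cells/well, 48 h drug exposure at 37C in 5% CO2, then CellTiter-Glo for 5 min at room temperature before luminescence reading.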

Structure (SMILES)	Potency
CN(C)CCOC(c1ccccc1)c1ccccc1	inactive
NCCc1cnc[nH]1	inactive
CN(C)CCC=C1c2ccccc2C=Cc2ccccc21	1.48 µM (active)
O=c1c(-c2ccc(O)cc2)coc2cc(O)cc(O)c12	5.26 µM (active)
Clc1ccc(C(c2ccccc2Cl)C(Cl)Cl)cc1 (stereo not drawn)	18.7 µM (active)
CC(C)(Oc1ccc(C2CC2(Cl)Cl)cc1)C(=O)O (stereo not drawn)	inactive
NCCS(=O)(=O)O	inactive
CCCNCC(O)COc1ccccc1C(=O)CCc1ccccc1 (stereo not drawn)	inactive
CN1CCN(C2=Nc3cc(Cl)ccc3Nc3ccccc32)CC1	inactive
CS(=O)(=O)Nc1ccc([N+](=O)[O-])cc1Oc1ccccc1	20.9 µM (active)
O=C(CCCN1CCC(O)(c2ccc(Cl)cc2)CC1)c1ccc(F)cc1	inactive
Cc1ccccc1N1C(=O)c2cc(S(N)(=O)=O)c(Cl)cc2NC1C (stereo not drawn)	inactive
CC(CCc1ccc(O)cc1)NCCc1ccc(O)c(O)c1 (stereo not drawn)	14.8 µM (active)
OCCN(CCO)c1nc(N2CCCCC2)c2nc(N(CCO)CCO)nc(N3CCCCC3)c2n1	26.4 µM (active)
CN1CCN2c3ccccc3Cc3ccccc3C2C1 (stereo not drawn)	20.9 µM (active)
COc1cc2nc(N3CCN(C(=O)C4COc5ccccc5O4)CC3)nc(N)c2cc1OC (stereo not drawn)	6.62 µM (active)
CN(Cc1cnc2nc(N)nc(N)c2n1)c1ccc(C(=O)N[C@@H](CCC(=O)O)C(=O)O)cc1	6.62 µM (active)
Fc1ccc([C@@H]2CCNC[C@H]2COc2ccc3c(c2)OCO3)cc1	14.8 µM (active)
Cc1cc(C(C)(C)C)c(O)c(C)c1CC1=NCCN1	inactive

Test: Quantitative High-Throughput drug screen in 47 multiple myeloma cell lines against the NCATS MIPE library collection: KMS12PE_JCRB cell viability assay (AID 1918972); note: nearly all actives have a fitted effect of over 30% in size
Settings: KMS12PE myeloma viability, CellTiter-Glo ATP, 48 h; series mostly up to 45.8 µM
Procedure, shortened: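 Myeloma cells (500 per well) were exposed to MIPE 4.0 compounds by pin transfer and incubated 48 hours at 37C, 5% CO2. Viability was read as ATP by CellTiter-Glo luminescence, normalised to DMSO (100%) and media-only (0%) wells.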

Structure (SMILES)	Potency
COc1ccccc1N1CCN(CC(O)COc2cccc3ccccc23)CC1 (stereo not drawn)	inactive
NCCc1cnc[nH]1	inactive
CN(C)CCC=C1c2ccccc2C=Cc2ccccc21	inactive
O=c1c(-c2ccc(O)cc2)coc2cc(O)cc(O)c12	2.64 µM (active)
COc1cc2nc(N(C)CCCNC(=O)C3CCCO3)nc(N)c2cc1OC (stereo not drawn)	inactive
CC(C)(Oc1ccc(C2CC2(Cl)Cl)cc1)C(=O)O (stereo not drawn)	inactive
NCCS(=O)(=O)O	inactive
CC(C(=O)O)c1cccc(C(=O)c2ccccc2)c1 (stereo not drawn)	inactive
O=C(C1CCCCC1)N1CC(=O)N2CCc3ccccc3C2C1 (stereo not drawn)	inactive
Cn1ccc2cc3c(cc21)CCN3C(=O)Nc1cccnc1	20.9 µM (active)
N[C@@H](Cc1c[nH]c2ccc(O)cc12)C(=O)O	inactive
CS(=O)(=O)Nc1ccc([N+](=O)[O-])cc1Oc1ccccc1	inactive
C[C@H]1c2cccc(O)c2C(O)=C2C(=O)[C@]3(O)C(O)=C(C(N)=O)C(=O)[C@@H](N(C)C)[C@@H]3[C@@H](O)[C@@H]21	29.6 µM (active)
CN(C)C(=N)N=C(N)N	inactive
C[C@](N)(Cc1ccc(O)c(O)c1)C(=O)O	inactive
CC(CCc1ccc(O)cc1)NCCc1ccc(O)c(O)c1 (stereo not drawn)	20.9 µM (active)
OCCN(CCO)c1nc(N2CCCCC2)c2nc(N(CCO)CCO)nc(N3CCCCC3)c2n1	23.5 µM (active)
CN1CCN2c3ccccc3Cc3ccccc3C2C1 (stereo not drawn)	18.7 µM (active)
COc1cc2nc(N3CCN(C(=O)C4COc5ccccc5O4)CC3)nc(N)c2cc1OC (stereo not drawn)	5.9 µM (active)
Cc1ccc(-c2cc(C(F)(F)F)nn2-c2ccc(S(N)(=O)=O)cc2)cc1	4.18 µM (active)
Cc1cc(C(C)(C)C)cc(C)c1CC1=NCCN1	inactive
Fc1ccc([C@@H]2CCNC[C@H]2COc2ccc3c(c2)OCO3)cc1	inactive
O=C1N(c2ccccc2)c2ccccc2C1(Cc1ccncc1)Cc1ccncc1	inactive
Cc1cc(C(C)(C)C)c(O)c(C)c1CC1=NCCN1	inactive
